According to PubChem BioAssay AID1159580 (chemical genetic matrix, 2015):
The whole screen tested about 5,500 compounds, of which about 2,000 (36%) were called active. About 18% were inconclusive and are not listed. The list shows a part of the results. A number with no mark means an inactive call. No stated cut-off is given here; in the data, active means normalized growth mostly below about 0.91 (no sharp cut-off); inconclusive means no clear call, values can overlap the other calls; inactive means mostly above about 0.92.

Assay: chemical genetic growth profiling, strain panel (AID 1159580);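 further: tested at 20 µM; growth read once vehicle control cultures reached saturation at 30 °C; 1 = growth at the plate median or of vehicle wells; lower values mean less growth of the strain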
Conditions: growth OD
[1] = S. cerevisiae deletion strains, locus YBR021W, strain FUR4, active compounds read low
[2] = S. cerevisiae deletion strains, locus YBR229C, strain ROT2, active compounds read low
[3] = S. cerevisiae deletion strains, locus YCL029C, strain bik1, active compounds read low
[4] = S. cerevisiae deletion strains, locus YDL035C, strain GPR1, active compounds read low
[5] = S. cerevisiae deletion strains, locus YDL074C, strain BRE1, active compounds read low
[6] = S. cerevisiae deletion strains, locus YDL101C, strain DUN1, active compounds read low
[7] = S. cerevisiae deletion strains, locus YDL185W, strain tfp1, active compounds read low
[8] = S. cerevisiae deletion strains, locus YDL192W, strain arf1, active compounds read low
[9] = S. cerevisiae deletion strains, locus YDR101C, strain arx1, active compounds read low
[10] = S. cerevisiae deletion strains, locus YDR162C, strain NBP2, active compounds read low
[11] = S. cerevisiae deletion strains, locus YDR318W, strain mcm21, active compounds read low
[12] = S. cerevisiae deletion strains, locus YDR388W, active compounds read low
[13] = S. cerevisiae deletion strains, locus YDR502C, strain sam2, active compounds read low
[14] = S. cerevisiae deletion strains, locus YEL061C, strain CIN8, active compounds read low
[15] = S. cerevisiae deletion strains, locus YER110C, active compounds read low
[16] = S. cerevisiae deletion strains, locus YER155C, strain BEM2, active compounds read low
[17] = S. cerevisiae deletion strains, locus YER167W, strain BCK2, active compounds read low
[18] = S. cerevisiae deletion strains, locus YGL078C, strain dbp3, active compounds read low
[19] = S. cerevisiae deletion strains, locus YGL086W, strain mad1, active compounds read low
[20] = S. cerevisiae deletion strains, locus YGL248W, strain PDE1, active compounds read low
[21] = S. cerevisiae deletion strains, locus YGR135W, strain pre9, active compounds read low
[22] = S. cerevisiae deletion strains, locus YGR229C, strain SMI1, active compounds read low
[23] = S. cerevisiae deletion strains, locus YGR252W, strain gcn5, active compounds read low
[24] = S. cerevisiae deletion strains, locus YHR030C, strain SLT2, active compounds read low
[25] = S. cerevisiae deletion strains, locus YHR079C, strain IRE1 (second series), active compounds read low
[26] = S. cerevisiae deletion strains, locus YHR094C, strain hxt1, active compounds read low
[27] = S. cerevisiae deletion strains, locus YHR129C, strain ARP1, active compounds read low
[28] = S. cerevisiae deletion strains, locus YHR200W, strain rpn10, active compounds read low
[29] = S. cerevisiae deletion strains, locus YIL066C, strain RNR3, active compounds read low
[30] = S. cerevisiae deletion strains, locus YIL073C, strain SPO22, active compounds read low
[31] = S. cerevisiae deletion strains, locus YIL125W, strain kgd1, active compounds read low
[32] = S. cerevisiae deletion strains, locus YIR030C, strain dcg1, active compounds read low
[33] = S. cerevisiae deletion strains, locus YJL095W, strain BCK1, active compounds read low
[34] = S. cerevisiae deletion strains, locus YJL134W, strain LCB3, active compounds read low
[35] = S. cerevisiae deletion strains, locus YJL168C, strain set2, active compounds read low
[36] = S. cerevisiae deletion strains, locus YJL187C, strain SWE1 (second series), active compounds read low
[37] = S. cerevisiae deletion strains, locus YJR043C, strain POL32, active compounds read low
[38] = S. cerevisiae deletion strains, locus YKL009W, strain mrt4, active compounds read low
[39] = S. cerevisiae deletion strains, locus YKL068W, active compounds read low
[40] = S. cerevisiae deletion strains, locus YKL085W, strain MDH1 (second series), active compounds read low
[41] = S. cerevisiae deletion strains, locus YKL085W, strain MDH1, active compounds read low
[42] = S. cerevisiae deletion strains, locus YKL190W, strain CNB1, active compounds read low
[43] = S. cerevisiae deletion strains, locus YKR001C, strain vps1, active compounds read low
[44] = S. cerevisiae deletion strains, locus YLR039C, strain RIC1, active compounds read low
[45] = S. cerevisiae deletion strains, locus YLR058C, strain SHM2, active compounds read low
[46] = S. cerevisiae deletion strains, locus YLR102C, strain apc9, active compounds read low
[47] = S. cerevisiae deletion strains, locus YLR262C, strain YPT6, active compounds read low
[48] = S. cerevisiae deletion strains, locus YLR268W, strain sec22, active compounds read low
[49] = S. cerevisiae deletion strains, locus YLR330W, strain CHS5, active compounds read low
[50] = S. cerevisiae deletion strains, locus YLR342W, strain FKS1 (second series), active compounds read low
[51] = S. cerevisiae deletion strains, locus YLR371W, strain rom2, active compounds read low
[52] = S. cerevisiae deletion strains, locus YLR418C, strain cdc73, active compounds read low
[53] = S. cerevisiae deletion strains, locus YML016C, strain PPZ1, active compounds read low
[54] = S. cerevisiae deletion strains, locus YML032C, strain rad52, active compounds read low
[55] = S. cerevisiae deletion strains, locus YML124C, strain tub3, active compounds read low
[56] = S. cerevisiae deletion strains, locus YMR078C, strain ctf18, active compounds read low
[57] = S. cerevisiae deletion strains, locus YMR223W, strain ubp8, active compounds read low
[58] = S. cerevisiae deletion strains, locus YMR307W, strain GAS1, active compounds read low
[59] = S. cerevisiae deletion strains, locus YNL067W, strain RPL9B, active compounds read low
[60] = S. cerevisiae deletion strains, locus YNL233W, strain BNI4, active compounds read low
[61] = S. cerevisiae deletion strains, locus YNL250W, strain rad50, active compounds read low
[62] = S. cerevisiae deletion strains, locus YNL271C, strain bni1, active compounds read low
[63] = S. cerevisiae deletion strains, locus YNL298W, strain CLA4, active compounds read low
[64] = S. cerevisiae deletion strains, locus YNL307C, strain MCK1, active compounds read low
[65] = S. cerevisiae deletion strains, locus YNL322C, strain KRE1, active compounds read low
[66] = S. cerevisiae deletion strains, locus YNR052C, strain pop2, active compounds read low
[67] = S. cerevisiae deletion strains, locus YOL006C, strain TOP1, active compounds read low
[68] = S. cerevisiae deletion strains, locus YOL012C, strain htz1
[69] = S. cerevisiae deletion strains, locus YOL147C, strain pex11, active compounds read low
[70] = S. cerevisiae deletion strains, locus YOR061W, strain CKA2, active compounds read low
[71] = S. cerevisiae deletion strains, locus YOR069W, strain VPS5, active compounds read low
[72] = S. cerevisiae deletion strains, locus YOR136W, strain idh2, active compounds read low
[73] = S. cerevisiae deletion strains, locus YOR144C, strain elg1, active compounds read low
[74] = S. cerevisiae deletion strains, locus YOR184W, strain ser1, active compounds read low
[75] = S. cerevisiae deletion strains, locus YOR316C, strain cot1, active compounds read low
[76] = S. cerevisiae deletion strains, locus YPR119W, strain clb2, active compounds read low
[77] = S. cerevisiae deletion strains, locus YPR141C, strain kar3, active compounds read low
[78] = S. cerevisiae deletion strains, locus YPR163C, strain tif3, active compounds read low
[79] = S. cerevisiae deletion strains, locus YPR167C, strain met16, active compounds read low
[80] = S. cerevisiae deletion strains, strain wtn01, active compounds read low

SMILES: NC(N)=NCCC[C@@H](NC(=O)[C@@H](N)Cc1ccc(O)cc1)C(=O)O
- normalized growth [1]: 1.01
- normalized growth [2]: 1.01
- normalized growth [3]: 1.01
- normalized growth [4]: 1.02
- normalized growth [5]: 1.01
- normalized growth [6]: 1
- normalized growth (S. cerevisiae deletion strains, locus YDL134C, strain PPH21, active compounds read low): 1.01
- normalized growth [7]: 1.01
- normalized growth [8]: 1.01
- normalized growth [9]: 0.996
- normalized growth (S. cerevisiae deletion strains, locus YDR150W, strain NUM1, active compounds read low): 1.01
- normalized growth [10]: 1
- normalized growth [11]: 1.01
- normalized growth [12]: 1.01
- normalized growth [13]: 1.02
- normalized growth [14]: 1.01
- normalized growth [15]: 1.02
- normalized growth [16]: 1.01
- normalized growth [17]: 1.01
- normalized growth [18]: 1.01
- normalized growth [19]: 1
- normalized growth [20]: 1.01
- normalized growth (S. cerevisiae deletion strains, locus YGR078C, strain PAC10, active compounds read low): 0.996
- normalized growth [21]: 1.01
- normalized growth [22]: 0.997
- normalized growth [23]: 0.99
- normalized growth [24]: 1.01
- normalized growth [25]: 1.01
- normalized growth [26]: 1.01
- normalized growth [27]: 1
- normalized growth [28]: 1.01
- normalized growth [29]: 1.01
- normalized growth [30]: 1.03
- normalized growth [31]: 1.01
- normalized growth [32]: 1.01
- normalized growth [33]: 0.996
- normalized growth [34]: 1.01
- normalized growth [35]: 1.01
- normalized growth [36]: 1.01
- normalized growth [37]: 1.01
- normalized growth [38]: 0.997
- normalized growth [39]: 1.01
- normalized growth [40]: 1.01
- normalized growth [41]: 1.01
- normalized growth [42]: 1.01
- normalized growth [43]: 0.993
- normalized growth [44]: 1.03
- normalized growth [45]: 1.01
- normalized growth [46]: 1.01
- normalized growth [47]: 0.992
- normalized growth [48]: 1.01
- normalized growth [49]: 1.01
- normalized growth [50]: 1.02
- normalized growth [51]: 1.01
- normalized growth [52]: 1.02
- normalized growth [53]: 1
- normalized growth [54]: 1.02
- normalized growth [55]: 1.01
- normalized growth [56]: 1.01
- normalized growth [57]: 1.01
- normalized growth [58]: 0.979
- normalized growth [59]: 1.01
- normalized growth (S. cerevisiae deletion strains, locus YNL153C, strain GIM3, active compounds read low): 0.993
- normalized growth [60]: 1.01
- normalized growth [61]: 0.998
- normalized growth [62]: 1.01
- normalized growth [63]: 1.01
- normalized growth [64]: 1.01
- normalized growth [65]: 1.01
- normalized growth [66]: 1.02
- normalized growth [67]: 1.03
- normalized growth [68]: 1.88
- normalized growth [69]: 1.01
- normalized growth [70]: 1.01
- normalized growth [71]: 1.01
- normalized growth [72]: 1
- normalized growth [73]: 1.01
- normalized growth [74]: 1.01
- normalized growth [75]: 1.01
- normalized growth (S. cerevisiae deletion strains, locus YPL055C, strain LGE1, active compounds read low): 1
- normalized growth [76]: 1.01
- normalized growth [77]: 1.01
- normalized growth [78]: 1.02
- normalized growth [79]: 1.01
- normalized growth [80]: 0.999
- normalized growth (S. cerevisiae strains, strain wild type, active compounds read low): 1

SMILES: NC(N)=NCCCC(NC(=O)C(N)Cc1ccc(O)cc1)C(=O)O (stereo not drawn)
- normalized growth (S. cerevisiae deletion strains, locus YAL013W, strain DEP1, active compounds read low): 1.03
- normalized growth [1]: 1.25 [resistant] (active)
- normalized growth [2]: 0.998
- normalized growth [3]: 0.969
- normalized growth [4]: 1.04
- normalized growth [5]: 1.03
- normalized growth [6]: 0.989
- normalized growth [7]: 0.962
- normalized growth [8]: 0.994
- normalized growth [9]: 0.989
- normalized growth [10]: 1.02
- normalized growth [11]: 0.991
- normalized growth [12]: 0.989
- normalized growth [13]: 0.987
- normalized growth [14]: 0.988
- normalized growth [15]: 0.971
- normalized growth [16]: 0.99
- normalized growth [17]: 1.01
- normalized growth [18]: 1
- normalized growth [19]: 0.981
- normalized growth [20]: 0.997
- normalized growth [21]: 1
- normalized growth [22]: 1.05
- normalized growth [23]: 1.23
- normalized growth [24]: 0.994
- normalized growth [25]: 0.968
- normalized growth [26]: 0.985
- normalized growth [27]: 0.99
- normalized growth [28]: 0.981
- normalized growth [29]: 1.01
- normalized growth [30]: 0.924
- normalized growth [31]: 0.995
- normalized growth [32]: 0.996
- normalized growth [33]: 0.988
- normalized growth [34]: 0.992
- normalized growth [35]: 0.989
- normalized growth [36]: 0.99
- normalized growth [37]: 1.08
- normalized growth [38]: 0.938
- normalized growth [39]: 0.968
- normalized growth [40]: 0.988
- normalized growth [41]: 0.988
- normalized growth [42]: 0.993
- normalized growth [43]: 0.982
- normalized growth [44]: 1
- normalized growth [45]: 0.991
- normalized growth [46]: 0.972
- normalized growth [47]: 1
- normalized growth [48]: 0.97
- normalized growth [49]: 0.988
- normalized growth [50]: 1.05
- normalized growth [51]: 0.99
- normalized growth [52]: 1.07
- normalized growth [53]: 0.992
- normalized growth [54]: 0.996
- normalized growth [55]: 0.995
- normalized growth [56]: 0.997
- normalized growth [57]: 1.03
- normalized growth (S. cerevisiae deletion strains, locus YMR263W, strain SAP30, active compounds read low): 0.983
- normalized growth [58]: 1.31
- normalized growth [59]: 0.968
- normalized growth [60]: 1
- normalized growth [61]: 0.951
- normalized growth [62]: 1
- normalized growth [63]: 0.995
- normalized growth [64]: 0.985
- normalized growth [65]: 1
- normalized growth [66]: 0.976
- normalized growth [67]: 1.04
- normalized growth [68]: 1.32
- normalized growth [69]: 0.991
- normalized growth [70]: 0.988
- normalized growth [71]: 0.989
- normalized growth [72]: 0.978
- normalized growth [73]: 0.995
- normalized growth [74]: 0.984
- normalized growth [75]: 0.979
- normalized growth [76]: 0.988
- normalized growth [77]: 0.969
- normalized growth [78]: 1
- normalized growth [79]: 0.997
- normalized growth [80]: 0.964
